Experimental data as given in PubChem BioAssay (Tox21).
Results filed as inconclusive are left out. The source made the active and inactive calls. Unless noted, the call rests on the fitted dose curve.

Experiments:
[1] = qHTS assay to identify small molecule agonists of the sonic hedgehog signaling (Shh) pathway (AID 1259368);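 further: NIH/3T3-derived 3T3Gli1-Luc cells carrying a stable Gli1-driven firefly luciferase reporter; series mostly up to about 92 µM; nearly all actives have a fitted effect of over 15% in size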
Summary of the method: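 Luminescence was read after 30 min at room temperature with luciferase reagent. Before that, 3T3Gli1-Luc cells (NIH/3T3 clone, stable Gli1-Luc reporter; 2,000/well) were exposed to compounds for 24 hr at 37C, 5% CO2, compounds being added 4 hr post-plating.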

[2] = qHTS assay to identify small molecule antagonists of the sonic hedgehog signaling (Shh) pathway (AID 1259369); further: nearly all actives have a fitted effect of over 45% in size; further: potency means the concentration at half of the fitted maximal effect
Summary of the method: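 Antagonist mode: compound added to 3T3 Gli1-Luc cells followed by conditioned-medium stimulation, 24 h at 37 C, 5% CO2. Inhibition taken as loss of Gli1-driven luciferase luminescence.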

[3] = qHTS assay to identify small molecule agonists of the androgen receptor (AR) signaling pathway in the presence of an antagonist - cell viability counter screen (AID 1259379; active means well fitted curve in the direction sought with a large enough effect in the repeat runs; an effect the other way counts as inactive or inconclusive; further: nearly all actives have a fitted effect of over 25% in size; further: potency means the concentration at half of the fitted maximal effect)
Summary of the method: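 Cytotoxicity counter-screen run in the same wells as the nilutamide-challenged (3.0 µM final) AR agonist assay in MDA-kb2 cells. Compounds tested at 15 concentrations for 16 h, 37 °C without CO2; CellTiter-Fluor fluorescence read.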

[4] = qHTS assay to identify small molecule agonists of the estrogen receptor beta (ER-beta) signaling pathway - cell viability counter screen (AID 1259380; active means well fitted curve in the direction sought with a large enough effect in the repeat runs; an effect the other way counts as inactive or inconclusive; further: nearly all actives have a fitted effect of over 30% in size; further: potency means the concentration at half of the fitted maximal effect)
Summary of the method: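 Cell viability counter screen: CellTiter-Glo luminescence (30 min, room temperature) measured in the same wells as the beta-lactamase readout, after 16 hr compound exposure at 37C of ER-beta-bla HEK293T cells in 2% charcoal-stripped FBS medium.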

[5] = qHTS assay to identify small molecule antagonists of the estrogen receptor beta (ER-beta) signaling pathway - cell viability counter screen (AID 1259382; active means well fitted curve in the direction sought with a large enough effect in the repeat runs; an effect the other way counts as inactive or inconclusive; further: nearly all actives have a fitted effect of over 55% in size; further: potency means the concentration at half of the fitted maximal effect)
Summary of the method: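 Cytotoxicity was measured in the same wells by CellTiter-Glo luminescence after 30 min at room temperature. Cells were ER-beta-bla HEK293T in charcoal-stripped serum, given compound together with 1 nM E2 and incubated 16 h at 37C.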

[6] = target: Estrogen receptor (Homo sapiens) (UniProt P03372); assay: qHTS assay to identify small molecule agonists of the estrogen receptor alpha (ER-alpha) signaling pathway in the presence of an antagonist (AID 1259383); further: top concentration of the series differs between compounds; nearly all actives have a fitted effect of over 15% in size
Chain of Estrogen receptor (Homo sapiens) (P03372 whole entry, looked up): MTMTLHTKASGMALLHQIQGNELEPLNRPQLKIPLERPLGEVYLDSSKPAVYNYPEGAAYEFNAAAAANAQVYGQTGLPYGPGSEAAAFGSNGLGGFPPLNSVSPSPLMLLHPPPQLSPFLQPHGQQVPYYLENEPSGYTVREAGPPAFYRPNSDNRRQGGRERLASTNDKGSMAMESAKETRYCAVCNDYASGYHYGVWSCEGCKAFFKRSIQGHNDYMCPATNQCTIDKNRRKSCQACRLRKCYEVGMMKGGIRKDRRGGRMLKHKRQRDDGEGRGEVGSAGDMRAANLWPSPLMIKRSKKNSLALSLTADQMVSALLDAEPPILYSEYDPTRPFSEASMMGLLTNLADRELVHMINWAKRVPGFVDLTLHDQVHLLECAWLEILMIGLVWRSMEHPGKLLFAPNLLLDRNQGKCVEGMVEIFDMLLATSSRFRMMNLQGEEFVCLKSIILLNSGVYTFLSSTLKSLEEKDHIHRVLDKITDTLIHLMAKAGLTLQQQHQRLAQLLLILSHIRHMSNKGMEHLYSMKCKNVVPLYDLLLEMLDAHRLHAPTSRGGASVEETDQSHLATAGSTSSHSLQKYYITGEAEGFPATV
Summary of the method: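 Agonist-mode confirmation run in the presence of 10.0nM (final) ICI-182,780 antagonist. The reporter was ERE-driven luciferase in VM7Luc4E2 cells, grown in charcoal-stripped serum. Cells were exposed to 15-concentration compound series for 22hr, then ONE-Glo luminescence was read.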

[7] = qHTS assay to identify small molecule agonists or antagonists of the thyroid stimulating hormone receptor (TSHR) signaling pathway - wild type cell line counter screen (AID 1259384)
Summary of the method: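 Counter screen in untransfected Hek293: compounds (15-point titration, triplicate) plus phosphodiesterase inhibitor Ro20-1724 added after 18 h plating; 30 min RT. Intracellular cAMP via competitive d2/cryptate immunoassay, 1 h incubation.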

[8] = target: Androgen receptor (Homo sapiens) (UniProt P10275); assay: qHTS assay to identify small molecule agonists of the androgen receptor (AR) signaling pathway in the presence of an antagonist (AID 1259381); further: nearly all actives have a fitted effect of over 15% in size
Chain of Androgen receptor (Homo sapiens) (P10275 whole entry, looked up): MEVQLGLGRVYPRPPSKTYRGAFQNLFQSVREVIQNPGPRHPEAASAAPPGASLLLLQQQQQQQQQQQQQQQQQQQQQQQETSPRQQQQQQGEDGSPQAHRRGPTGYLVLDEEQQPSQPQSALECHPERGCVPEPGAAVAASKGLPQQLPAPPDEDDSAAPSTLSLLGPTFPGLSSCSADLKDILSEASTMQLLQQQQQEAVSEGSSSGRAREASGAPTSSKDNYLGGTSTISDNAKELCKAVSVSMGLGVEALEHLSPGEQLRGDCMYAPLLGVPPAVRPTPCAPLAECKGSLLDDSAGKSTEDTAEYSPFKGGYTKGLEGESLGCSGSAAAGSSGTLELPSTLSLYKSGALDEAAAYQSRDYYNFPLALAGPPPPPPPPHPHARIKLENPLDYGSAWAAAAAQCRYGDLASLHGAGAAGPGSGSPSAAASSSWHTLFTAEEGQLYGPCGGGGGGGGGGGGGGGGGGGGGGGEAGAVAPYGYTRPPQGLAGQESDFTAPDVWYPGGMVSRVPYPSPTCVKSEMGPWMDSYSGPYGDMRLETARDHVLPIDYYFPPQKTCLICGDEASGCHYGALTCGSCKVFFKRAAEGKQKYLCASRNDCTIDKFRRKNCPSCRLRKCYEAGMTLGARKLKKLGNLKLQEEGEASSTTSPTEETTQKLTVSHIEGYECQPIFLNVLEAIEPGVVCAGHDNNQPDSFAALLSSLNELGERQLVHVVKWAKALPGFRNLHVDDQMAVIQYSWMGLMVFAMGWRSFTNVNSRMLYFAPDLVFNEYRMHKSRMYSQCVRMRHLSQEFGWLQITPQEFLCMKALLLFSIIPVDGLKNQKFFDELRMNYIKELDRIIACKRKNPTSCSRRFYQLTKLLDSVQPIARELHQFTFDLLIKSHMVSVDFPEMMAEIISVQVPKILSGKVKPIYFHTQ
Summary of the method: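 Agonist-mode confirmation run against 3.0 uM final nilutamide: compounds titrated at 15 concentrations onto MDA-kb2 MMTV-luciferase reporter cells. Luminescence measured with ONE-Glo following 16 hr incubation, 37C, 0% CO2.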

[9] = target: Estrogen receptor beta (Homo sapiens) (UniProt Q92731); assay: qHTS assay to identify small molecule agonists of the estrogen receptor beta (ER-beta) signaling pathway (AID 1259377; active means well fitted activation curve with a large enough effect in the signal ratio in the repeat runs, not every such curve was filed as active; the % refers to the signal ratio)
Chain of Estrogen receptor beta (Homo sapiens) (Q92731 whole entry, looked up, the tested form may be a part): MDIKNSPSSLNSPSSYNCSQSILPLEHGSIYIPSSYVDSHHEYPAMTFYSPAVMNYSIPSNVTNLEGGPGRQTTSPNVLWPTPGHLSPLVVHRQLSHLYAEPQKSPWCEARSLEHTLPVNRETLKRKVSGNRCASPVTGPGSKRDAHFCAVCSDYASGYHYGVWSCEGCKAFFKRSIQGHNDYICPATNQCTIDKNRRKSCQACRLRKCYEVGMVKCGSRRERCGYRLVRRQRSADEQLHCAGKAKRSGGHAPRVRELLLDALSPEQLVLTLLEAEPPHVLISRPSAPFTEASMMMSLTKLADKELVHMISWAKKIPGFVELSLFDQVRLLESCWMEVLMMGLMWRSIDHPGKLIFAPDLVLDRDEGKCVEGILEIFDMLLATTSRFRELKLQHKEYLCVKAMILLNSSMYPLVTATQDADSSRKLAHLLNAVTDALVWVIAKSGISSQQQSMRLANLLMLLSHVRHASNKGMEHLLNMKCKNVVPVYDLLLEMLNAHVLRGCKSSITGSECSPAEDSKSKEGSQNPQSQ
Summary of the method: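 Agonist mode cell assay in GripTite HEK293T cells expressing an ER-beta fusion that drives beta-lactamase from an Upstream Activator Sequence; 16 hr compound exposure at 37C, then 2 h LiveBLAzer B/G FRET substrate at room temperature, fluorescence read-out.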

[10] = target: Estrogen receptor beta (Homo sapiens) (UniProt Q92731); assay: qHTS assay to identify small molecule antagonists of the estrogen receptor beta (ER-beta) signaling pathway (AID 1259378; active means well fitted inhibition curve with a large enough effect in the signal ratio in the repeat runs, not every such curve was filed as active; the % refers to the signal ratio; further: potency means the concentration at half of the fitted maximal effect)
Summary of the method: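 Antagonist mode: compounds added to beta-lactamase reporter HEK293T ER-beta-UAS cells stimulated with E2 (1nM final), 16 hr at 37C. LiveBLAzer B/G FRET substrate, 2 hours room temperature, fluorescence read-out.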

Measured: Potency

CCN(Cc1cccc(S(=O)(=O)O)c1)c1ccc(C(=C2C=CC(=[N+](CC)Cc3cccc(S(=O)(=O)[O-])c3)C=C2)c2ccccc2)cc1
not listed: [8] | [9] | [10]
inactive: all other assays above

CC(C)CCCC(=O)O
not listed: [7] | [9] | [10]
inactive: all other assays above

COCC(O)CO (stereo not given)
not listed: [8] | [9] | [10]
inactive: all other assays above

COc1ccc([C@@H]2Sc3ccccc3NC(=O)[C@@H]2O)cc1
not listed: [9] | [10]
inactive: all other assays above

CCC1(C)CC(=O)NC1=O (stereo not given)
inactive: [1] | [2] | [3] | [4] | [5] | [6]

CCC(C)(C)C1CCC(O)CC1 (stereo not given)
not listed: [8] | [9] | [10]
inactive: all other assays above

CCC(C)(O)CCC=C(C)C (stereo not given)
not listed: [8] | [9] | [10]
inactive: all other assays above

Nc1ccc(S(=O)(=O)O)cc1
inactive: [1] | [2] | [3] | [4] | [5] | [6]

CC1=NN(c2ccc(C(=O)O)cc2)C(=O)C1
inactive: [1] | [2] | [3] | [4] | [8] | [5]

COC(=O)[C@@H]1CC2=CC(=O)CC[C@]2(C)[C@@]23O[C@@H]2C[C@@]2(C)[C@@H](CC[C@@]24CCC(=O)O4)[C@H]13
not listed: [8] | [9] | [10]
inactive: all other assays above

C[N+](C)(C)CCOC(N)=O
not listed: [6] | [9] | [10]
inactive: all other assays above

CCCCCCOC(=O)CCCCCCCC(=O)OCCCCCC
inactive: [1] | [2] | [3] | [4] | [5] | [7]

CC1CC(=O)NN=C1c1ccc(NCC(C)(C)NCC(O)COc2cc(Cl)ccc2C#N)cc1 (stereo not given)
inactive: [1] | [9] | [10] | [3] | [5] | [6]

CC(C)C(OC(=O)c1ccccc1)C(C)(C)COC(=O)c1ccccc1 (stereo not given)
inactive: [1] | [2] | [3] | [5] | [7]

CC(=O)CC(c1ccc([N+](=O)[O-])cc1)c1c(O)c2ccccc2oc1=O (stereo not given)
inactive: [1] | [2] | [4] | [5] | [6] | [7]

CCCCCCCC/C=C\CCCCCCCC(=O)OC(CO)CO
inactive: [1] | [9]

C=CC(C)(O)CCCC(C)CCCC(C)CCCC(C)C (stereo not given)
not listed: [2] | [8]
inactive: all other assays above

O=C(N[C@@H](c1ccccc1)[C@@H]1CCCCN1)c1cccc(C(F)(F)F)c1Cl
active: [10] 43.3 µM | [3] 17.2 µM | [4] 54.5 µM | [5] 61.1 µM
inactive: [1] | [9] | [6]

Fc1ccccc1[C@@H](F)COC1CCC(Nc2ncnc3[nH]ncc23)CC1 (stereo not given in full)
active: [2] 12.2 µM | [4] 68.6 µM
inactive: [1] | [8] | [7]

CC(COc1ccc(C(C)(C)C)cc1)OS(=O)OCCCl (stereo not given)
inactive: [1] | [5] | [6] | [7]
active: [2] 1.94 µM

CC1=CC(O)CC(C)(C)C1 (stereo not given)
not listed: [8] | [9] | [10]
inactive: all other assays above

CC(C)CCCCCCOC(=O)CCCCC(=O)OCCCCCCC(C)C
inactive: [1] | [2] | [4] | [6] | [7]

Brc1cc(-c2ccc(Br)c(Br)c2Br)cc(Br)c1Br
not listed: [2] | [5] | [8]
inactive: all other assays above

CC(C)OCC1CO1 (stereo not given)
inactive: [1] | [9] | [10] | [3] | [4] | [6]

Fc1c(F)c(F)c(Br)c(F)c1F
inactive: [1] | [2] | [3] | [4] | [5] | [7]

OCCSc1ccccc1
active: [4] 19.3 µM
inactive: [1] | [2] | [3] | [6]

CCc1cccc(N(C)C(N)=Nc2cccc3ccccc23)c1
active: [4] 2.66 µM
not listed: [2] | [6]
inactive: all other assays above

Oc1ccc(Nc2ccccc2)cc1
inactive: [1] | [2] | [3] | [8] | [6] | [7]

CCCCC1C(=O)N(c2ccccc2)N(c2ccc(O)cc2)C1=O (stereo not given)
active: [2] 7.5 µM | [4] 23.7 µM | [5] 29.8 µM
inactive: [1] | [8]
